Twelve molecules from PubChem BioAssay (NCATS) can be followed below.

Results filed as inconclusive are left out. Calls of active or inactive are those of the source. Calls follow the shape of the dose curve; as a rule, active = well fitted curve in the direction sought with a large enough effect; inconclusive = small, poorly fitted or top-dose-only effect, or another doubt; inactive = no such curve, though single readings can be large; an effect the other way counts as inactive or inconclusive.

The nature of assay [1]: qHTS of pediatric cancer cell lines to identify multiple opportunities for drug repurposing: Primary screen for BT-37 cells (AID 1347094). In outline: (§1)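 Following a 5-hour attachment period, cells at 500-1,000/well received compounds and were cultured for 48 hours. CellTiter-Glo was added and luminescence read to estimate viable, metabolically active cells.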
For orientation: In qHTS, concentration-response curves come from the screen itself.

Assay [2] in a line: qHTS of pediatric cancer cell lines to identify multiple opportunities for drug repurposing: Primary screen for NB-EBc1 cells (AID 1347095). In outline:
as §1

Assay [3] can be described thus: qHTS of pediatric cancer cell lines to identify multiple opportunities for drug repurposing: Primary screen for U-2 OS cells (AID 1347096). Also: nearly all actives have a fitted effect of over 50% in size. In outline: (§2)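 Viability after 48 h compound treatment at 37C, 500-1,000 cells/well, read as ATP luminescence with CellTiter-Glo. Primary screens used 11-point (MIPE, 0.78 nM-46 µM) or 8-point (NPC, 0.59 nM-46 µM) final concentrations; follow-up screens used 11-point dilutions.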

Assay [4] in a line: qHTS of pediatric cancer cell lines to identify multiple opportunities for drug repurposing: Primary screen for Saos-2 cells (AID 1347097). Also: nearly all actives have a fitted effect of over 40% in size. In outline:
as §1

A short description of assay [5]: qHTS of pediatric cancer cell lines to identify multiple opportunities for drug repurposing: Primary screen for SK-N-SH cells (AID 1347098). Also: nearly all actives have a fitted effect of over 65% in size. In outline: (§3)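 Cells (500-1,000/well) rested 5 h, then received compounds for 48 h; metabolically active cells were measured by CellTiter-Glo luminescence. Final concentrations spanned up to 46 µM (MIPE, 11-point) or 0.59 nM-46 µM (NPC, 8-point) in primary screens, 11-point in follow-ups.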

A short description of assay [6]: qHTS of pediatric cancer cell lines to identify multiple opportunities for drug repurposing: Primary screen for NB1643 cells (AID 1347099). Also: nearly all actives have a fitted effect of over 50% in size. Summed up:
as §1

The nature of assay [7]: qHTS of pediatric cancer cell lines to identify multiple opportunities for drug repurposing: Primary screen for LAN-5 cells (AID 1347100). Summed up:
as §2

A short description of assay [8]: qHTS of pediatric cancer cell lines to identify multiple opportunities for drug repurposing: Primary screen for BT-12 cells (AID 1347101). Also: nearly all actives have a fitted effect of over 25% in size. Summed up:
as §3

Assay [9] in a line: qHTS of pediatric cancer cell lines to identify multiple opportunities for drug repurposing: Primary screen for MG 63 (6-TG R) cells (AID 1347105). Also: nearly all actives have a fitted effect of over 50% in size. Summed up: as §1
Assay [10] is described as follows: qHTS of pediatric cancer cell lines to identify multiple opportunities for drug repurposing: Primary screen for control Hh wild type fibroblast cells (AID 1347106). Also: nearly all actives have a fitted effect of over 55% in size. In outline:
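Cells (500-1,000/well) in growth media were settled 5 h at 37 degrees C, then given compounds for 48 h. Viability was read as CellTiter-Glo luminescence. Primary runs used MIPE at 11 points (0.78 nM-46 µM) and NPC at 8 points (0.59 nM-46 µM); follow-ups used 11 points.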

Assay [11] is described as follows: qHTS of pediatric cancer cell lines to identify multiple opportunities for drug repurposing: Confirmatory screen for SK-N-MC cells (AID 1347111).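 Also: cells exposed to compound for 48 h before the readout; nearly all actives have a fitted effect of over 70% in size.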 Summed up:
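SK-N-MC cells at 500-1,000 cells/well in growth media were pre-incubated 5 h, then exposed to compounds at 11-point dilutions for 48 h at 37 degrees C, 5% CO2. Viability was read as CellTiter-Glo luminescence.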

The nature of assay [12]: qHTS of pediatric cancer cell lines to identify multiple opportunities for drug repurposing: Confirmatory screen for BT-12 cells (AID 1347112). Also: nearly all actives have a fitted effect of over 55% in size. In outline: as §2
The nature of assay [13]: qHTS of pediatric cancer cell lines to identify multiple opportunities for drug repurposing: Confirmatory screen for LAN-5 cells (AID 1347113). Also: nearly all actives have a fitted effect of over 65% in size. Summed up: as §2
The nature of assay [14]: qHTS of pediatric cancer cell lines to identify multiple opportunities for drug repurposing: Primary screen for Rh18 cells (AID 1347102). Also: nearly all actives have a fitted effect of over 65% in size. In outline: as §2
Assay [15] is described as follows: qHTS of pediatric cancer cell lines to identify multiple opportunities for drug repurposing: Primary screen for OHS-50 cells (AID 1347103). Also: nearly all actives have a fitted effect of over 40% in size. In outline: as §3
Assay [16] can be described thus: qHTS of pediatric cancer cell lines to identify multiple opportunities for drug repurposing: Primary screen for RD cells (AID 1347104). Also: nearly all actives have a fitted effect of over 55% in size. Summed up:
as §1

Assay [17] can be described thus: qHTS of pediatric cancer cell lines to identify multiple opportunities for drug repurposing: Primary screen for Rh41 cells (AID 1347108). Also: nearly all actives have a fitted effect of over 70% in size. In outline:
as §1

A short description of assay [18]: qHTS of pediatric cancer cell lines to identify multiple opportunities for drug repurposing: Primary screen for Rh30 cells (AID 1347107). Also: nearly all actives have a fitted effect of over 75% in size. Summed up: as §2
Assay [19] is described as follows: qHTS of pediatric cancer cell lines to identify multiple opportunities for drug repurposing: Confirmatory screen for NB1643 cells (AID 1347109). Also: nearly all actives have a fitted effect of over 45% in size. In outline: as §2
Assay [20] in a line: qHTS of pediatric cancer cell lines to identify multiple opportunities for drug repurposing: Confirmatory screen for A673 cells (AID 1347110). Also: nearly all actives have a fitted effect of over 65% in size. Summed up: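 Cells plated at 500-1,000/well were treated five hours later with multi-point dilutions up to 46 µM final. After two days, CellTiter-Glo was added and luminescence read.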
Potency is read from the fitted curve at half-maximal effect.

For `CC(=O)O[C@H]1C[C@@H]2CC[C@H]3[C@H]4C[C@H]([N+]5(C)CCCCC5)[C@@H](OC(C)=O)[C@@]4(C)CC[C@@H]3[C@@]2(C)C[C@H]1N1CCCCC1`, the Potency result in assay [1], in assay [2], in assay [3], in [4], in assay [5] and in assay [6] was “inactive” in each case. For the same molecule, the Potency result in assay [7], in assay [8], in assay [9] and in assay [10] was “inactive” throughout. Moreover, the Potency is 3.29 µM (active) in assay [11], 7.37 µM (active) in assay [12] and 4.14 µM (active) in assay [13].

Take `C[C@H](NCc1ccc(OCc2cccc(F)c2)cc1)C(N)=O`: the Potency was 19.3 µM (active) in [1]; 10.5 µM (active) in [2]; 18.7 µM (active) in assay [3]; 16.6 µM (active) in [4]; 30.4 µM (active) in assay [5]; 14.8 µM (active) in assay [6]. For the same molecule, the Potency in assay [7] is 7.43 µM (active); in assay [14] it was 20.9 µM (active); in assay [15], 4.85 µM (active); in assay [16], 16.6 µM (active); in [9], 18.7 µM (active); in [17], 18.7 µM (active).

For `O=C(NNC(=O)c1ccc(CNS(=O)(=O)c2ccc(F)c(Cl)c2)cc1)c1ccccc1`, the Potency entry in assay [1], in assay [2], in [3], in assay [4], in assay [5] and in assay [7] was “inactive” each time. Moreover, the Potency entry in [8], in [14], in [15], in [16], in assay [9] and in assay [10] was “inactive” throughout. The Potency result in assay [18] and in assay [17] was “inactive” each time.

Turning to `OCCN1C[C@H](O)[C@@H](O)[C@H](O)[C@@H]1CO`, in assay [1], the Potency was 19.3 µM (active). The Potency entry in assay [2], in assay [3], in [4], in assay [5], in assay [6] and in assay [14] was “inactive” throughout. Moreover, the Potency result in assay [9], in assay [10] and in assay [17] was “inactive” in each case.

Regarding `Cn1cc(CNCC2CCN(c3ncc(C(=O)NO)cn3)CC2)c2ccccc21`, the Potency was 0.109 µM (active) in assay [1]; 0.0935 µM (active) in [2]; 0.469 µM (active) in [3]; 0.148 µM (active) in assay [4]; 0.121 µM (active) in assay [5]; 0.148 µM (active) in assay [6]. Besides, the Potency is 0.0526 µM (active) in [7]; 0.0372 µM (active) in [14]; 0.187 µM (active) in [16]; 0.187 µM (active) in assay [9]; 2.64 µM (active) in assay [10]; 0.148 µM (active) in assay [17]. The Potency in assay [19] was 0.165 µM (active); in assay [20], 0.104 µM (active); in assay [12], 0.369 µM (active).

Turning to `Cn1c(Nc2ccc(C(F)(F)F)cc2)nc2cc(Oc3ccnc(-c4ncc(C(F)(F)F)[nH]4)c3)ccc21`, the Potency in assay [1] was 2.43 µM (active); in [2], 14.8 µM (active); in assay [3], 14.8 µM (active); in assay [4], 2.96 µM (active); in assay [5] it was 7.64 µM (active); in assay [6] it was 11.8 µM (active). The Potency in assay [7] was 10.5 µM (active); in assay [8] it was 8.63 µM (active); in [16] it was 4.18 µM (active); in assay [19] it was 20.8 µM (active); in [11], 7.37 µM (active); in assay [13] it was 18.5 µM (active). Besides, the Potency entry in assay [18] is “inactive”.

As for `O=C(CCCCCCC(=O)Nc1cccnc1)NO`, the Potency in assay [1] was 19.3 µM (active); in assay [2] it was 4.18 µM (active); in [3], 11.8 µM (active); in assay [4] it was 13.2 µM (active); in assay [5] it was 6.07 µM (active); in [6] it was 2.96 µM (active). The Potency in assay [8] was 10.9 µM (active); in assay [14], 4.69 µM (active); in [15] it was 4.32 µM (active); in assay [9], 18.7 µM (active); in [18], 18.7 µM (active); in assay [17], 11.8 µM (active).

Regarding `NC[C@H]1O[C@H](O[C@H]2[C@@H](O)[C@@H](O[C@H]3O[C@H](CO)[C@@H](O)[C@H](N)[C@@H]3O)[C@H](N)C[C@@H]2N)[C@H](N)C[C@H]1O`, the Potency entry in assay [1], in assay [2], in assay [3], in assay [4], in assay [5] and in assay [6] was “inactive” in each case. Moreover, the Potency result in assay [7], in assay [8], in [15], in [9], in assay [10] and in assay [18] was “inactive” each time. In [17], the Potency result is “inactive”.

Consider `CC(C)C[C@H](NC(=O)CNC(=O)c1cc(Cl)ccc1Cl)B1OC(=O)CC(CC(=O)O)(C(=O)O)O1` (stereo partly specified), for which the Potency is 0.344 µM (active) in [1]; 0.469 µM (active) in [2]; 0.743 µM (active) in assay [3]; 0.372 µM (active) in assay [4]; 0.215 µM (active) in assay [5]; 0.372 µM (active) in assay [6]. Also, the Potency in assay [8] was 0.217 µM (active); in assay [14], 0.209 µM (active); in [15], 0.193 µM (active); in [16], 0.332 µM (active); in assay [9] it was 0.148 µM (active); in [10], 1.05 µM (active). Besides, the Potency is 1.48 µM (active) in [18]; 0.296 µM (active) in [17]; 0.261 µM (active) in assay [19]; 0.293 µM (active) in assay [20]; 0.131 µM (active) in assay [11]; 0.414 µM (active) in assay [12]. In addition, in assay [13], the Potency was 0.233 µM (active).

On to `CC(=O)OCC(=O)[C@@]1(O)CC[C@H]2[C@@H]3CCC4=CC(=O)CC[C@]4(C)[C@@H]3C(=O)C[C@@]21C`, for which the Potency result in [1], in assay [2], in assay [3], in assay [4], in assay [5] and in assay [6] was “inactive” throughout. Moreover, the Potency result in assay [7], in assay [8], in assay [16], in assay [9], in assay [10] and in assay [18] was “inactive” in each case. For the same molecule, in [17], the Potency entry was “inactive”.

Regarding `CN1[C@H]2CC(OC(=O)[C@@H](CO)c3ccccc3)C[C@H]1[C@H]1O[C@H]12` (stereo partly specified), the Potency result in [1], in assay [2], in [3], in assay [4], in assay [5] and in [7] was “inactive” in each case. The Potency entry in assay [8], in [14], in assay [15], in [16], in [9] and in assay [10] was “inactive” each time. For the same molecule, the Potency result in assay [18] and in assay [17] was “inactive” each time.

`Cc1cnc(Nc2ccc(N3CCN(C)CC3)cc2)nc1Nc1cccc(S(=O)(=O)NC(C)(C)C)c1`: the Potency was 21.7 µM (active) in assay [1]; 1.87 µM (active) in assay [2]; 4.69 µM (active) in assay [4]; 3.04 µM (active) in assay [5]; 3.72 µM (active) in [6]; 21.7 µM (active) in [8]. Also, the Potency in [14] was 3.32 µM (active); in assay [15], 1.09 µM (active); in assay [16], 5.26 µM (active); in [9], 7.43 µM (active); in assay [10], 16.6 µM (active); in [17] it was 5.9 µM (active). The Potency in assay [19] was 4.65 µM (active); in assay [20] it was 4.65 µM (active); in [11] it was 3.29 µM (active); in assay [12], 16.5 µM (active); in assay [13] it was 7.37 µM (active). Further, the Potency result in assay [3] is “inactive”.
